The values that follow come from PubChem BioAssay (Tox21).

Assay [1] can be described thus: qHTS assay to identify small molecule agonists of the hypoxia (HIF-1) signaling pathway - cell viability counter screen (AID 1224844; calls by dose curve; further: nearly all actives have a fitted effect of over 50% in size). In a few lines: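 Cytotoxicity measured by CellTiter-Glo ATP luminescence in the wells also read for beta-lactamase signal. Cells were HRE-bla ME-180 (2,000/well, 0.5% dialyzed FBS), exposed to compounds for 17 h at 37C.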
For orientation: Quantitative high-throughput screening tests each substance at several concentrations.

Assay [2] in a line: qHTS assay to identify small molecule agonists of H2AX (AID 1224845; active means well fitted activation curve with a large enough effect in the signal ratio in the repeat runs, not every such curve was filed as active; the % refers to the signal ratio). The gist of the method:
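Wild-type CHO-K1 cells, plated overnight, exposed 3hr at 37C to 15 concentrations (0.76% DMSO final). Lysed, then HTRF anti-pH2AX (S139) cryptate and anti-H2AX-d2 antibodies, 24 hr room temperature; 665/620 nm emission read.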

Assay [3] is described as follows: qHTS assay to identify small molecule antagonists of the estrogen related receptor (ERR) signaling pathway from Tox21 library (AID 1224848). Further: nearly all actives have a fitted effect of over 50% in size. Further: potency means the concentration at half of the fitted maximal effect. In a few lines: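 Compounds dissolved in DMSO are pin-transferred onto ERR reporter cells (2,000 per well) that have settled for 6 h at 37 C. Plates then incubate 18 h at 37 C before ONE-Glo luciferase reagent and a luminescence read 30 min later.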

A short description of assay [4]: qHTS assay to identify small molecule agonists of the estrogen related receptor (ERR) signaling pathway from Tox21 library (AID 1224849; calls by dose curve; further: nearly all actives have a fitted effect of over 15% in size). As to conditions: ERR reporter cell line, ONE-Glo luciferase, 18 h; at 92.4 µM (top of the series) unless noted. In a few lines:
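Luminescent agonist read-out (One-Glo, 30-minute room-temperature incubation) following 18-hour compound treatment at 37 C of the ERR cell line, which had been plated 6 hours before dosing.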

A short description of assay [5]: qHTS RealTime-Glo MT Cell Viability Assay in HepG2 cells - 24 hour (AID 1224867). Further: nearly all actives have a fitted effect of over 50% in size. The gist of the method: (§1)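 Compound treatment began 5 h after plating HepG2 cells (600/well) with NanoLuc luciferase and prosubstrate. Plates stayed at 37 C for 40 h; luminescence was captured at six time points, 0 h through 40 h.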
A short description of assay [6]: qHTS RealTime-Glo MT Cell Viability Assay in HEK293 cells - 32 hour (AID 1224868). Further: top concentration of the series differs between compounds; nearly all actives have a fitted effect of over 50% in size. In a few lines: (§2)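 Quantitative high-throughput screen of the Tox21 10K library in HEK293: cells and RealTime-Glo reagents plated together, compound added at 5 h, luminescence monitored through 40 h at 37 C.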
Assay [7] can be described thus: A CellTox Green Cytotoxicity Assay to monitor cytotoxicity in HEK293 cells - 0 hour (AID 1224869). Further: nearly all actives have a fitted effect of over 50% in size. In a few lines:
(§3)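 Fluorescence from a DNA-binding dye excluded by viable cells was measured repeatedly in the same HEK293 wells (600 cells/well) during continuous compound exposure at 37 C. Each assay gives one read point: 0, 8, 16, 24, 32 or 40 h.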

Assay [8] can be described thus: qHTS RealTime-Glo MT Cell Viability Assay in HepG2 cells - 40 hour (AID 1224870). Further: nearly all actives have a fitted effect of over 50% in size. In a few lines: (§4)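 HepG2 cells (600/well) mixed with RealTime-Glo MT reagent, settled 5 h at 37 C/5% CO2 before compound addition. Nonlytic NanoLuc luminescence from viable-cell prosubstrate reduction read repeatedly during 40 h treatment at 37 C.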
The nature of assay [9]: A CellTox Green Cytotoxicity Assay to monitor cytotoxicity in HEK293 cells - 40 hour (AID 1224871). Further: nearly all actives have a fitted effect of over 45% in size. Further: potency means the concentration at half of the fitted maximal effect. The gist of the method: as §3
The nature of assay [10]: qHTS RealTime-Glo MT Cell Viability Assay in HepG2 cells - 8 hour (AID 1224873). Further: nearly all actives have a fitted effect of over 55% in size. In a few lines:
as §4

Assay [11] can be described thus: qHTS RealTime-Glo MT Cell Viability Assay in HEK293 cells - 40 hour (AID 1224874). Further: nearly all actives have a fitted effect of over 50% in size. The note with it: RealTime-Glo luminescence; max response: hits give low values. The gist of the method: (§5)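 Luminescence, which tracks viable cell number through reduction of the prosubstrate to a NanoLuc substrate, was read over continuous 37 C culture. Cells (600/well) were premixed with reagent and rested 5 h before 23 nL of compound in DMSO was pinned.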

The nature of assay [12]: A CellTox Green Cytotoxicity Assay to monitor cytotoxicity in HEK293 cells - 24 hour (AID 1224875). Further: nearly all actives have a fitted effect of over 45% in size. In a few lines:
as §3

Assay [13] can be described thus: qHTS RealTime-Glo MT Cell Viability Assay in HepG2 cells - 32 hour (AID 1224877). Further: nearly all actives have a fitted effect of over 55% in size. In a few lines:
as §1

Assay [14] is described as follows: A CellTox Green Cytotoxicity Assay to monitor cytotoxicity in HepG2 cells - 40 hour (AID 1224879). Further: nearly all actives have a fitted effect of over 40% in size. Further: potency means the concentration at half of the fitted maximal effect. The gist of the method:
(§6)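 Real-time cytotoxicity: fluorescence of a cell-impermeant cyanine dye binding DNA of dead HepG2 cells, measured repeatedly (0–40 h) during compound exposure at 37 C. Cells seeded 600/well with reagent, dosed after 5 h.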

A short description of assay [15]: qHTS RealTime-Glo MT Cell Viability Assay in HEK293 cells - 16 hour (AID 1224872). The gist of the method: as §2
Assay [16] can be described thus: A CellTox Green Cytotoxicity Assay to monitor cytotoxicity in HepG2 cells - 16 hour (AID 1224876). Further: nearly all actives have a fitted effect of over 45% in size. In a few lines:
as §6

Assay [17] is described as follows: A CellTox Green Cytotoxicity Assay to monitor cytotoxicity in HepG2 cells - 24 hour (AID 1224878). Further: nearly all actives have a fitted effect of over 45% in size. The gist of the method:
as §6

Assay [18] can be described thus: qHTS RealTime-Glo MT Cell Viability Assay in HEK293 cells - 0 hour (AID 1224880). The gist of the method:
as §5

The nature of assay [19]: qHTS assay to identify small molecule agonists of H2AX - cell viability counter screen (AID 1224847; calls by dose curve; further: top concentration of the series differs between compounds; nearly all actives have a fitted effect of over 30% in size). In a few lines:
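Compounds tested at 15 concentrations were incubated 3 hr at 37C with wild-type CHO-K1 cells; cellular ATP-based luminescence (CellTiter-Glo) indicated viability.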

Unmarked numbers belong to inactive results. Inconclusive results are not listed. Activity calls are given as the source filed them. Unless noted, the call rests on the fitted dose curve; in most records, active means well fitted curve in the direction sought with a large enough effect in the repeat runs; inconclusive means weak or mixed curves; inactive means no such curve, though single readings can be large; an effect the other way counts as inactive or inconclusive.
On the % scale 0 is the no-effect control and ±100 the full control effect.

As to `CN1C[C@H]2c3ccccc3Oc3ccc(Cl)cc3[C@@H]2C1`, the Potency entry in assay [1], in assay [2], in [3], in [5], in assay [6] and in assay [7] was “inactive” each time. The Potency entry in assay [8], in assay [9], in [10], in [12] and in assay [13] was “inactive” each time. Further, the activity change, positive = activation in assay [4] was -3.7% [at 42.5 µM]. Moreover, the max response in [11] was -21.8%. In addition, the Potency in [14] is 26.8 µM (active).
`C#CCN(C)CCCOc1ccc(Cl)cc1Cl`: the Potency entry in assay [1], in assay [2], in [5], in assay [6], in [7] and in assay [8] was “inactive” in each case. The Potency result in assay [9], in [15], in assay [10], in assay [12], in assay [16] and in assay [13] was “inactive” in each case. In addition, the Potency entry in [17] and in assay [18] was “inactive” each time. The max response in assay [11] is -21.6%. In addition, the Potency in assay [14] is 6.01 µM (active).
Turning to `NC(N)=NCCC[C@H](N)C(=O)O`, the activity change, negative = cytotoxicity in [1] was -0.141% [at 6.97 µM]; in assay [19], 0.155% [at 14 µM]; in assay [15], 5.7% [at 6.97 µM]; in assay [18] it was 14% [at 6.97 µM]. The activation (H2AX phosphorylation) in assay [2] is -0.995% [at 14 µM]. In addition, the activity, negative = inhibition in assay [3] was 11% [at 8.39 µM]. Further, in assay [4], the activity change, positive = activation is 5.81% [at 8.39 µM]. Further, the activity change, negative = cytotoxic in assay [6] was 5.15% [at 6.97 µM]; in assay [8] it was 2.25% [at 6.97 µM]; in [13], 2.81% [at 6.97 µM]. In addition, the results for the cytotoxicity in assay [7] and in [17] were -14.4% [at 6.97 µM] and -6.35% [at 6.97 µM], respectively. For the same compound, the viability change, negative = cytotoxic in [10] is 1.03% [at 6.97 µM]. The max response in assay [11] was 2.97%. Also, the activity change in [12] was -20.5% [at 6.97 µM, hits give high values]. The cytotoxicity increase is -5.32% [at 6.97 µM] in [16] and -3.66% [at 6.97 µM] in assay [14].
For the compound `CCCC(=O)Nc1ccc(O)c(C(C)=O)c1`, the Potency result in assay [1], in [2], in assay [19], in [5], in assay [6] and in assay [7] was “inactive” in each case. Besides, the Potency result in [8], in assay [9], in assay [10], in assay [12], in [16] and in assay [13] was “inactive” in each case. In addition, the Potency entry in assay [17], in assay [14] and in assay [18] was “inactive” in each case. For the same compound, in assay [11], the max response was -1.71%.
With `CC(CC=O)c1ccccc1` (stereo unspecified), the Potency entry in [1], in assay [2], in assay [19], in [6], in assay [7] and in assay [8] was “inactive” throughout. Also, the Potency entry in assay [9], in assay [15], in [12], in assay [16], in [13] and in [17] was “inactive” throughout. Besides, the Potency entry in [14] and in assay [18] was “inactive” each time. The max response in assay [11] is 0.684%.
Consider `CCCCC(CC)CN1C(=O)C2C3C=CC(C3)C2C1=O` (stereo unspecified), for which the Potency entry in assay [1], in [2], in assay [8], in assay [10], in assay [16] and in assay [13] was “inactive” in each case. Further, the Potency entry in assay [17], in assay [14] and in assay [18] was “inactive” in each case. Besides, the Potency in assay [3] is 54.5 µM (active); in assay [9], 30.9 µM (active). Besides, the activity change, positive = activation in assay [4] was -33.1%.
Take `C/C(=C(\CCOP(=O)(O)O)SC(=O)c1ccccc1)N(C=O)Cc1cnc(C)nc1N`: the activity change, negative = cytotoxicity in assay [1] is -1.24% [at 6.97 µM]; in assay [19], 0.972% [at 14 µM]; in assay [5] it was 1.32% [at 6.97 µM]; in [15], 2.81% [at 6.97 µM]; in assay [18] it was 2.7% [at 6.97 µM]. The activation (H2AX phosphorylation) in assay [2] is -0.259% [at 14 µM]. Also, the activity change, negative = cytotoxic in [6] was 2.89% [at 6.97 µM]; in assay [8], -0.476% [at 6.97 µM]; in assay [13], 2.64% [at 6.97 µM]. Further, the cytotoxicity was 0.458% [at 6.97 µM] in assay [7] and -0.377% [at 6.97 µM] in [17]. For the same compound, the cytotoxicity increase was -7.37% [at 6.97 µM] in assay [9] and -0.293% [at 6.97 µM] in assay [14]. In addition, in assay [10], the viability change, negative = cytotoxic was 2.94% [at 6.97 µM]. Moreover, the max response in assay [11] was 6.16%. Besides, the activity change in assay [12] was -4.36% [at 6.97 µM, hits give high values].
